A selection: hits, their analogues and other compounds. The true share with any hit is near 3.9%.
HIF-2a block: blocks HIF-2a reporter activity; actives 0.72% (n = 360,000); inhibition, % at 18.8 µM; 786-0 RCC cells HIF-2a reporter, luciferase luminescence, overnight;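 active means inhibition of the luminescence signal of 40% or more relative to plate controls, in a single-dose primary screen at 18.75 µM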
TROY NFkB inh: blocks TROY-dependent signaling in reporter cells; actives 0.98% (n = 360,000); AID 1347056; inhibition, % at 10 µM; Q293 LMP1-TROYcd NF-kB luciferase reporter, 4 h;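 active means compounds whose plate-normalised and pattern-corrected inhibition of the luciferase reporter signal at the single screening dose is 50% or more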
TWEAK-Fn14 inh: blocks TWEAK-Fn14 interaction in a reporter cell assay. actives 2% (n = 360,000). TWEAK-stimulated Fn14 reporter cells, luciferase luminescence, 8 h. inhibition, % at 10 µM; in the data active means inhibition above about 50%
C8 TRAIL sens: sensitizes caspase-8 expressing cells to TRAIL; NB7+C8 cells + TRAIL, ATPlite viability luminescence; inhibition (viability loss, TRAIL sensitization), % at 10 µM; actives 1% (n = 360,000); AID 624354;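 active means compounds causing at least 50% loss of cell viability in the single-dose screen, relative to plate controls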
aSyn 5UTR inh: 5' untranslated region of α-synuclein, MLPCN primary screen. AID 1813. actives 0.82% (n = 300,000). alpha-synuclein 5'UTR reporter, inhibitor activity. inhibition, % (tested at 7.5 µM); in the data active means inhibition above about 60%; inconclusive means no clear call, values can overlap the other calls;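 further: H4 neuroglioblastoma cells stably carrying SNCA 5'UTR luciferase fusion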
HSP90 inh: inhibitors of HSP90 luciferase refolding in rabbit reticulocyte lysate; luciferase refolding luminescence, 3 h; inhibition, % at 5.6 µM; actives 0.91% (n = 290,000); AID 1789;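 active means inhibition above the screen-wide mean plus 3 SD, computed separately per campaign, cut at about 16% in these data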;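 further: inhibitors lower the luminescence because luciferase stays unfolded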
Mdm2-MdmX confirm: confirmation of inhibitors of human Mdm2/MdmX interaction, set 2; shares compounds with HIF-2a block; AID 504601; actives 99% (n = 740); SaOS-2 split-luciferase Mdm2/MdmX complementation, luminescence; inhibition, % at 8 µM;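 active means mean inhibition of the luminescence signal across two replicates at or above 26 percent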
Target sequence (O15151 whole entry, looked up): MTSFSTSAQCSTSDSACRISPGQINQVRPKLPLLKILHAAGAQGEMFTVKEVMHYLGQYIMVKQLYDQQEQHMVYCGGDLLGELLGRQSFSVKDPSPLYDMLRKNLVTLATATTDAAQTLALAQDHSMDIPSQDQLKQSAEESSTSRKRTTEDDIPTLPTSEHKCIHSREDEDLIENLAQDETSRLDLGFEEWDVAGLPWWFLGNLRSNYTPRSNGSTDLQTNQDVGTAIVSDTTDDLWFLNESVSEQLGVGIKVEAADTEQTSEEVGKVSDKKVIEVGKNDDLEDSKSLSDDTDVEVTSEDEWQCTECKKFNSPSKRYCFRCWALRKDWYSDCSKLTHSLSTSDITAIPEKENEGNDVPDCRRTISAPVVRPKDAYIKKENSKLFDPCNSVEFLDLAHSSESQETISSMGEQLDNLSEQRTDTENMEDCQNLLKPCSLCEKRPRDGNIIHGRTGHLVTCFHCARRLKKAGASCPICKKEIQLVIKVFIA
Target sequence (Q00987 whole entry, looked up): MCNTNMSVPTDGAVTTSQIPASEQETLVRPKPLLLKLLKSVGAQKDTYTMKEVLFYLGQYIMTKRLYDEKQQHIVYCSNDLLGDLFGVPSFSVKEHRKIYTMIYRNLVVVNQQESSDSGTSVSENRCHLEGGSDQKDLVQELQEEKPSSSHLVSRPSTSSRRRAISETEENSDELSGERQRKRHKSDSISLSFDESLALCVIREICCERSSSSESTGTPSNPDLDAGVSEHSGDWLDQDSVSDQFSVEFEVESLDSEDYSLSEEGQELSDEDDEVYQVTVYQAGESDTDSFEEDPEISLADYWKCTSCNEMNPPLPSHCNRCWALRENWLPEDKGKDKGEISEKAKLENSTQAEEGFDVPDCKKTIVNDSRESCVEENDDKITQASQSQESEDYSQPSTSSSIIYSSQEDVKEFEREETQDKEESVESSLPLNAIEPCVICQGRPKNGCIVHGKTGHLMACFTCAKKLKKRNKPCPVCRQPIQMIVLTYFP
HIF-2a inh conf: confirmation of HIF-2a inhibitors | shares compounds with HIF-2a block | 786-0 RCC cells, HIF-2a luciferase reporter luminescence, overnight | actives 56% (n = 1,800) | AID 651580 | inhibition, % at 18.8 µM;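 active means mean inhibition across four replicates of at least 40 percent at the single tested concentration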
HIF-1a counter: counter-screen for HIF-2a inhibitors: HIF-1a inhibition in MiaPaCa-2 cells; MiaPaCa-2 HIF-1a luciferase reporter, desferoxamine, overnight; inhibition, % at 18.8 µM; actives 72% (n = 1,800); shares compounds with HIF-2a block;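 active means mean inhibition of the reporter signal across four replicates at the single tested dose of 50% or more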
Large screens that a line does not name were inactive (follow-up assays come after a bar, where shown); ! = a repeat was not active.

O=C(CCCc1nc(-c2ccccc2Cl)no1)NC1CCCC1	HIF-2a block 88, TROY NFkB inh 52, TWEAK-Fn14 inh 92, aSyn 5UTR inh 99 | HIF-2a inh conf 96 | HIF-1a counter 64
O=C(CCl)Nc1cccc(-c2cnc3ccccc3n2)c1	TWEAK-Fn14 inh 85, C8 TRAIL sens 94 | Mdm2-MdmX confirm 102
CC(CCc1ccccc1)NC(=O)COC(=O)c1ccc(S(C)(=O)=O)c([N+](=O)[O-])c1 (stereo not drawn)	HIF-2a block 50, TROY NFkB inh 70, TWEAK-Fn14 inh 71 | Mdm2-MdmX confirm 102 | HIF-2a inh conf inactive | HIF-1a counter 97
CCc1ccc(OCC(=O)NC(NC(=S)Nc2ccccc2C)C(Cl)(Cl)Cl)cc1 (stereo not drawn)	HIF-2a block 41, TROY NFkB inh 51 | HIF-2a inh conf inactive | HIF-1a counter 64
O=c1[nH]c(N/N=C/c2ccccc2)nc2ccccc12	none
COc1ccc(C2=Nn3c(nnc3-c3ccccc3OC)SC2)cc1OC	HIF-2a block 43, aSyn 5UTR inh 107 | HIF-2a inh conf inactive | HIF-1a counter inactive
O=C(NNC(=S)Nc1ccc(Cl)c(Cl)c1)c1ccccn1	aSyn 5UTR inh 68 | Mdm2-MdmX confirm 85
COc1ccccc1-c1csc(C(NC(C)=O)c2ccccc2)n1 (stereo not drawn)	none (no result: aSyn 5UTR inh, HSP90 inh)
Cc1cc(C)c2cc3c(N)c(C(=O)Nc4c(C)[nH]c(=O)[nH]c4=O)sc3nc2c1	HIF-2a block 69, TWEAK-Fn14 inh 66 | HIF-2a inh conf inactive | HIF-1a counter 66
CCOC(=O)C(=Cc1cc(=O)c(OC)co1)C(=O)OCC	HIF-2a block 94, TWEAK-Fn14 inh 98 | HIF-2a inh conf 99 | HIF-1a counter 106
NC(N)=NN=C(c1ccc(F)cc1)c1ccc(C(F)(F)F)cc1	HIF-2a block 41, TWEAK-Fn14 inh 56 (no result: aSyn 5UTR inh, HSP90 inh) | HIF-2a inh conf inactive | HIF-1a counter 86
C=C1C(=O)[C@@]23[C@H](O)C[C@@H]4C(C)(C)CC[C@H](O)[C@]4(C)[C@@H]2C[C@H](O)[C@@H]1[C@H]3O	HIF-2a block 41, TWEAK-Fn14 inh 60 | HIF-2a inh conf inactive | HIF-1a counter 91
CC(=O)Nc1ccc(NC2=C(Cl)C(=O)c3ccccc3C2=O)cc1	none (no result: HIF-2a block, TROY NFkB inh, TWEAK-Fn14 inh, C8 TRAIL sens) | Mdm2-MdmX confirm 103
Cc1ccc(NC(=O)c2cc(N3C(=O)C=CC3=O)ccc2N2CCOCC2)cc1Cl	HIF-2a block 48 | HIF-2a inh conf 68 | HIF-1a counter inactive
O=C(NNC(=O)c1ccccc1-n1cccc1)c1ccc(Cl)c(Cl)c1	none
Cc1ccc(N=C2C(=O)Nc3ccccc32)cc1	none
CCN(C(=O)COC(=O)C1CCN(S(=O)(=O)c2ccc(C)c(C)c2)CC1)C1CCCCC1	none (no result: aSyn 5UTR inh, HSP90 inh)
O=C(NCc1ccc2c(c1)OCO2)c1ccccc1Cl	none (no result: HSP90 inh)
CCCCCc1c(-c2ccc(Br)cc2)ncn1CCc1ccccc1OC	none (no result: aSyn 5UTR inh, HSP90 inh)
COc1ccc(/C=N/Nc2cc(C)nc3ccccc23)cc1	none
COc1ccc(NC(=O)c2ccccc2Cl)c(NC(=O)c2ccco2)c1	none
CC(C)C[C@H]1CN(CCCC[C@H]2CNC(=O)C(=O)N2Cc2ccccc2)C(=O)C(=O)N1CCC1CCCCC1	none (no result: aSyn 5UTR inh, HSP90 inh)
Cc1ccc(C)c(N2CCN(C3C(=O)Nc4ccccc4-n4nnnc43)CC2)c1 (stereo not drawn)	none (no result: TROY NFkB inh, TWEAK-Fn14 inh, aSyn 5UTR inh, HSP90 inh)
Cc1ccccc1OCc1n(CC(=O)OC2CC(C)CCC2C(C)C)c2ccccc2[n+]1C (stereo not drawn)	HIF-2a block 94!, TROY NFkB inh 64, TWEAK-Fn14 inh 83!, aSyn 5UTR inh 85 | Mdm2-MdmX confirm 102 | HIF-2a inh conf inactive | HIF-1a counter 107
COc1ccc(NC(=O)/C(Cl)=C(/Cl)S(=O)(=O)Cc2ccccc2)cn1	HIF-2a block 94, TROY NFkB inh 77, TWEAK-Fn14 inh 101 | HIF-2a inh conf 100 | HIF-1a counter 106
CC(C)c1ccc(/C=C/C(=O)NC(=S)NN2CCOCC2)cc1	HIF-2a block 41 (no result: aSyn 5UTR inh) | HIF-2a inh conf inactive | HIF-1a counter inactive
CCCC(NC(=O)CCc1c(C)c2cc3c4c(oc3c(C)c2oc1=O)CCCC4)C(=O)O (stereo not drawn)	HIF-2a block 52 | HIF-2a inh conf 67 | HIF-1a counter 50
Cc1ccc(-c2csc(SCC(=O)c3c(N)n(C4CC4)c(=O)[nH]c3=O)n2)cc1	none (no result: aSyn 5UTR inh, HSP90 inh)
CN(C)C(=O)c1nc2ccccc2s1	none
COc1ccc(NC(=O)C(Cl)=C(Cl)Cl)cn1	none
Cc1cccc(C(=O)Oc2c(Br)cc(Br)cc2/C=N/NC(=O)c2ccncc2)c1	none
CN(C)c1nc(C=C(C#N)C#N)c(Cl)n1-c1ccc(F)cc1	HIF-2a block 91, TWEAK-Fn14 inh 72 | HIF-2a inh conf 92 | HIF-1a counter 92
CC1(C)Cc2c(C#N)c(NCc3ccco3)nc(-c3ccco3)c2CO1	none
CCOC(=O)N1CCN(C(=O)C[C@@H]2C[C@@]3(C(=O)OCC)CCC=C3N(Cc3cccc4ccccc34)C2=O)CC1	none (no result: aSyn 5UTR inh, HSP90 inh)
O=C(O)c1ccc(NCc2nc3ccccc3n2Cc2ccccc2)cc1	none
COc1cccc(NC(=O)Nc2nc(-c3ccc(OC)c(OC)c3)cs2)c1	TROY NFkB inh 70, TWEAK-Fn14 inh 105, C8 TRAIL sens 97 | Mdm2-MdmX confirm 103
CC1CCC(C(C)C)C(OC(=O)Cn2c(-c3ccc(Br)cc3)[n+](C)c3ccccc32)C1 (stereo not drawn)	TWEAK-Fn14 inh 56! | Mdm2-MdmX confirm 103
S=C(Nc1ccccc1)Nc1nc2ccccc2n1CCOc1ccccc1	HIF-2a block 90 | HIF-2a inh conf inactive | HIF-1a counter 97
O=C1C=CC(=Nc2cccc3c2C(=O)c2ccccc2-3)O1	none (no result: aSyn 5UTR inh, HSP90 inh)
CCN(C(=O)COC(=O)CCC(=O)c1cccs1)c1ccccc1	none (no result: aSyn 5UTR inh, HSP90 inh)
COCCN(Cc1ccco1)C(=O)Cn1ncc2c(=O)oc3ccccc3c21	HIF-2a block 45 | HIF-2a inh conf inactive | HIF-1a counter inactive
COc1ccc(-c2oc3ncn(CCN4CCOCC4)c(=N)c3c2-c2ccc(OC)cc2)cc1	HIF-2a block 45, aSyn 5UTR inh 74 | HIF-2a inh conf inactive | HIF-1a counter 86
CCCCNc1nc2c(c(=O)[nH]c(=O)n2C)n1CCCc1ccccc1	none (no result: aSyn 5UTR inh, HSP90 inh)

High-throughput results: PubChem BioAssay, several laboratories
